Screening data: PubChem, National Center for Advancing Translational Sciences (NCATS)
Only some compounds are listed: those with a hit (about 5.7% of all), similar ones and a draw of the others.
ClpP mod: qHTS Assay for Activators of ClpP; Potency, µM (top dose mostly 57.5 µM); purified B. subtilis ClpP, FRET peptide cleavage, 20 min; 1.9% of 340,000 active; ATP-dependent Clp protease proteolytic subunit (Bacillus subtilis (strain 168)), P80244; AID 651965, 2013; active = well fitted falling curve with a large enough effect; inconclusive = small, poorly fitted or top-dose-only effect; inactive = no such curve, though single readings can be large or run the other way; note: the source files actives as falling curves though it sought activators and does not explain the sign; nearly all actives have a fitted effect of over 65% in size
Target sequence (P80244 whole entry, looked up): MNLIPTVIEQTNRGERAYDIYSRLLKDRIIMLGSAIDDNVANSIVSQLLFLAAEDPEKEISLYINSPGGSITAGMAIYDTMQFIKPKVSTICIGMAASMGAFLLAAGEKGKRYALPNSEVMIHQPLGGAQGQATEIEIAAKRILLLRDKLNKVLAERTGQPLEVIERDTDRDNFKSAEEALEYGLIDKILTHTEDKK
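Buffer: 100 mM Tris/HCl pH8, 100 mM KCl, 0.05% low protease BSA, 2.5% glycerol, 0.01% Tween-20. ClpP 10 microg/mL final; 20 min RT; delta FRET normalized to ADEP and DMSO controls.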
GLP1R cytotox: qHTS of GLP-1 Receptor Inverse Agonists: Cytotox Screen; HEK293 cAMP-luciferase reporter cells, luminescence, 24 h; Potency, µM (titrated, usually from 38.3 µM), actives largely listed as inhibitors; 0.13% of 410,000 active;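 note: loss of luciferase light is scored as toxicity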
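Step one: seed cells (200 cells/uL, DMEM with 10% Nu serum, 1% pen-strep). Step two: 12-hour incubation at 37 deg C. Step three: pin 23 nL compound, incubate 24 hr. Step four: add luciferase reagent, read luminescence 12 min later.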
GLP1R inv ag: qHTS of GLP-1 Receptor Inverse Agonists (Inhibition Mode); Potency, µM (doses to about 38.3 µM), most hits filed as inhibitors; AID 624417, 2012; 1.6% of 410,000 active; HEK293 GLP-1R CRE-luciferase, luminescence, 24 h; GLP-1R form is constitutively active; note: nearly all actives have a fitted effect of over 55% in size
Target sequence (P43220 whole entry, looked up): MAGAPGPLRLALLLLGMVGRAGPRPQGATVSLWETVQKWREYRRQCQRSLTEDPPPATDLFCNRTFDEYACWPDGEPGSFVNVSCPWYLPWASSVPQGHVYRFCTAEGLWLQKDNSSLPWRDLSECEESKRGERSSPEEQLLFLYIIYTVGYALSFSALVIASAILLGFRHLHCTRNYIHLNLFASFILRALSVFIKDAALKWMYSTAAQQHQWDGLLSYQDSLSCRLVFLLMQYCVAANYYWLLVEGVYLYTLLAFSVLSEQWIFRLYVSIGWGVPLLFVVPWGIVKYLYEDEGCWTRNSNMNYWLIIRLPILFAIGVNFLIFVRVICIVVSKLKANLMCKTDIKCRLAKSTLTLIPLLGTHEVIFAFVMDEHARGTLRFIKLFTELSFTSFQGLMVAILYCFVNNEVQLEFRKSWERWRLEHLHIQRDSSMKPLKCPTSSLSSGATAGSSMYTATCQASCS
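Using stably transfected HEK293 (constitutively active GLP-1R, cAMP-luciferase reporter), compounds were incubated 24 hr and luciferase measured by luminescence.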
GLP-1R agonist: qHTS of GLP-1 Receptor Agonists | AID 624172, 2012 | HEK293 GLP-1R CRE-luciferase, luminescence, 4-6 h; cells express a hypersensitive GLP-1R form | Glucagon-like peptide 1 receptor (Homo sapiens), P43220 | 0.007% of 380,000 active | Potency, µM (top dose mostly 45.6 µM), hits mostly activators
DRD3 agonist: qHTS of D3 Dopamine Receptor Agonist: qHTS. AID 652048, 2013. 0.58% of 410,000 active. max activation, %. D3R DiscoveRx beta-arrestin cells, luminescence, 90 min. D(3) dopamine receptor (Homo sapiens), P35462; in the data active = max activation above about 30%
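Agonist-mode cell screen: cells plated at 1500/well and incubated overnight at 37 °C, then exposed to library compounds for 90 min at 37 °C. Detection reagent was added for 30–60 min at room temperature, and luminescence was read.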
D3 antag: qHTS of D3 Dopamine Receptor Antagonist: qHTS | D3R cells, DiscoveRx beta-arrestin luminescence, antagonist mode; hits give low values | max response, negative = inhibition, % | 2.5% of 360,000 active | AID 652054, 2013; in the data active = max response below about -50%; inconclusive = no clear call, values can overlap the other calls
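Cells plated overnight at 1500 cells/well, then exposed to library compounds with dopamine controls for 90 minutes at 37 degrees C. DiscoveRx reagent added for 30–60 minutes at room temperature; luminescence read, quantitative HTS format.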
Hits are given with their value; n = inactive; u = inconclusive; x = not tested or not shown. Unless noted, calls come from the whole dose curve; as a rule, active = well fitted curve in the direction sought with a large enough effect; inconclusive = small, poorly fitted or top-dose-only effect, or another doubt; inactive = no such curve, though single readings can be large; an effect the other way counts as inactive or inconclusive.

SMILES | ClpP mod | GLP1R cytotox | GLP1R inv ag | GLP-1R agonist | DRD3 agonist | D3 antag
CC(C)CCN(C(=O)Cc1ccc(Cl)c(Cl)c1)c1c(N)n(Cc2ccccc2)c(=O)[nH]c1=O | n | n | n | n | n | -72
CCc1cc2cccc(C)c2nc1SCC(=O)c1ccc(NC(C)=O)cc1 | n | n | n | n | 81 | n
O[C@@H](CNC[C@H](O)c1ccccc1)c1ccccc1 | n | n | n | n | n | n
COC(=O)c1c(NC(=O)c2ccccc2N(C)S(=O)(=O)c2ccccc2)sc2c1CCCC2 | u | n | n | n | n | n
Cc1cc(OCC(=O)NC2CCN(Cc3ccccc3)CC2)c2c(C)cc(=O)oc2c1 | n | n | n | n | n | -63.4
COc1cc2c(cc1OC)C(c1cc(Br)ccc1F)N(C(=O)CCl)CC2 (configuration not stated) | n | u | u | n | n | -86.7
Cc1csc2nc(-c3cccc(NC(=O)c4c(F)cccc4F)c3)cn12 | n | n | n | n | n | x
CN(C(=O)c1cccc(NC(=O)Cc2ccc(NC(=O)C3CCN(C(=O)C4CCC4)CC3)cc2)c1)C1CC1 | n | n | n | n | n | n
COC(=O)C1=C/C=C\CN(C(c2ccccc2)c2ccccc2)/C=C\1C(=O)OC | n | n | 10µM | n | n | n
CCN(c1ccc(C)cc1C)S(=O)(=O)c1nnc(NC(=O)C(C)(C)C)s1 | n | n | u | n | n | -74
Cc1c(C(=O)NC(Cc2ccccc2)c2nc3ccccc3[nH]2)cccc1[N+](=O)[O-] (configuration not stated) | n | n | u | n | n | n
O=c1c2sc3ccccc3c2n(Cc2cccc(F)c2)c(=O)n1CCc1ccccc1 | n | n | n | n | n | x
O=C(NCCn1cc(SCc2ccccc2)c2ccccc21)c1ccccc1F | n | n | 10µM | n | n | n
O=S(=O)(Nc1cccc(-c2ccc(N3CCOCC3)nn2)c1)c1ccc(F)c(C(F)(F)F)c1 | n | u | u | x | n | x
COc1ccc2nc(/N=C(\N)NC(=O)C(C)(C)C)nc(C)c2c1 | 32µM | n | n | n | n | n
Cc1ccc2nc(SCC3CCCCO3)[nH]c2c1 (configuration not stated) | x | n | 3.5µM | n | n | n
O=C(NCc1ccccc1Cl)c1ccc(NC(=O)N2CCSc3ncccc32)cc1 | 28µM | n | n | x | n | x
CCOC(=O)N1CCC(N(CCN(C)C)C(=S)Nc2cc(Cl)ccc2C)CC1 | x | u | 5.6µM | n | n | n
Cc1cccc(C)c1C(O)c1ncc(-c2ccccc2F)[nH]1 (configuration not stated) | n | n | n | n | n | n
CC(=O)Nc1ccc(NC(=O)Nc2ccc(C)c(C)c2)cc1 | n | n | n | n | n | n
O=C(c1cc2ccccc2cc1OCC(O)CN1CCCCC1)N1CCCCC1 (configuration not stated) | n | n | u | n | n | -85
CNC(=S)NC1CC2CCCC(C1)N2Cc1ccc(C)cc1 (configuration not stated) | n | n | n | n | n | -115.7
CCCOc1ccc(CC(=O)NNC(=S)Nc2ccccc2)cc1Br | n | n | n | n | n | -56.2
COCCn1nnnc1CN(Cc1ccco1)Cc1cc2cc3c(cc2[nH]c1=O)OCO3 | 28µM | n | n | n | n | n
Cc1ccc2nc(N(CCCN(C)C)C(=O)c3ccc4c(c3)CCCC4)sc2c1 | n | u | n | n | n | u
SMILES | ClpP mod | GLP1R cytotox | GLP1R inv ag | GLP-1R agonist | DRD3 agonist | D3 antag
Oc1c(Cl)cc(Cl)cc1/C=N/Nc1ncc(Br)cn1 | x | u | u | n | n | -106.7
O=C(c1cnn2ccccc12)N1CCN(C2CCCCC2)CC1 | n | n | n | n | n | n
Nc1c(C(=O)Nc2ccccc2F)sc2nc(-c3cccnc3)ccc12 | n | n | n | n | n | n
Cc1ccc2c(c1)N(CCC(=O)NCc1ccccc1Cl)C(=O)CO2 | n | n | n | n | n | x
Cc1ccccc1OCC(O)Cn1c2ccccc2c2ccccc21 (configuration not stated) | n | n | n | n | 46 | n
CCOc1ccccc1NC(=O)Cn1c(=O)n(-c2ccc(C)c(C)c2)c(=O)c2c(C)c(C(=O)N(C)C)sc21 | n | n | n | x | n | x
Cc1ccc2nc(-c3ccc(NC(=O)COC(=O)c4ccco4)cc3)sc2c1 | 7.1µM | n | n | n | n | n
COc1ccc(NS(=O)(=O)c2cc([N+](=O)[O-])ccc2N/N=C\c2c(C)[nH]c3ccccc23)cc1 | n | n | n | n | n | n
CC(C)C[C@H]1CNC(=S)N1C[C@H]1CCCN1C[C@H](CC(C)C)N1C[C@H](Cc2ccc(O)cc2)N(CC2CCCCCC2)C1=S | n | n | u | n | n | n
CC(=O)Nc1ccc(N(CC(O)Cn2c3ccccc3c3ccccc32)S(=O)(=O)c2ccc(C)cc2)cc1 (configuration not stated) | n | u | 7.94µM | n | n | n
Brc1ccc(CN2CCN(c3ccccc3)CC2)o1 | n | n | n | n | n | n
COc1cccc(C(=O)N=c2sc3cc(S(C)(=O)=O)ccc3n2C)c1 | x | n | n | n | n | n
CN1CCC(OC(c2ccccc2)c2ccc(Cl)cc2)C1 (configuration not stated) | x | u | 3.2µM | n | n | -74
O=C(O)CSc1nnc(-c2ccc(O)cc2)o1 | n | n | n | n | n | x
Cc1nc(C(F)(F)F)ccc1C(=O)N1CCC1(C)C(=O)Nc1ccc2c(c1)OCO2 (configuration not stated) | n | n | n | n | n | n
O=C(CCS(=O)(=O)c1nc(-c2cccs2)cc(C(F)(F)F)n1)Nc1ccc(Br)cc1 | 32µM | u | u | x | n | x
O=[N+]([O-])c1ccc(N2CCN(CC3CCCCC3)CC2)cc1 | n | n | n | n | n | -58.0
Cc1ccc(N=Cc2cc(Cc3ccccc3Cl)cc([N+](=O)[O-])c2O)c(O)c1 | n | n | u | n | n | -74
Cc1ccc(-c2nc(-c3ccccn3)no2)cc1 | n | n | 0.89µM | n | n | n
CCCCc1c(CCC)c(=N)c2ccccc2n1C | 15.8µM | u | u | n | n | -72.8
Cn1c(=N)n(CC(=O)c2ccc(Br)s2)c2ccccc21 | n | n | u | n | n | u
Cc1ccc(N(CC(=O)Nc2ccc(C)c(F)c2)S(=O)(=O)c2c(C)n[nH]c2C)cc1 | n | n | u | n | n | x
CCOc1ccccc1NC(=O)CC(c1ccc(F)cc1)N1Cc2ccccc2C1=O (configuration not stated) | n | u | u | x | n | x
CC(C)C(=O)OCC(=O)[C@@]12O[C@H](C3CCCCC3)O[C@@H]1C[C@H]1[C@@H]3CCC4=CC(=O)C=C[C@]4(C)[C@H]3[C@@H](O)C[C@@]12C | x | x | x | x | n | x
